Results: article PMC5540273 (PLoS ONE, 2017)
Read-outs that look alike come from different tables or passages of the source.

Experiments:
[1] = system: FLT1; settings: concentration: 1 μM, replicates: in singlicate; n = 1
[2] = system: FLT3-autoinhibited; settings: concentration: 1 μM, replicates: in singlicate; n = 1
[3] = system: FLT3; settings: concentration: 1 μM, replicates: in singlicate; n = 1
[4] = system: FLT4; settings: concentration: 1 μM, replicates: in singlicate; n = 1
[5] = system: FRK; settings: concentration: 1 μM, replicates: in singlicate; n = 1
[6] = system: FYN; settings: concentration: 1 μM, replicates: in singlicate; n = 1
[7] = system: GAK; settings: concentration: 1 μM, replicates: in singlicate; n = 1
[8] = system: T1, GCN2(Kin.Dom.2,S808G); settings: concentration: 1 μM, replicates: in singlicate; n = 1
T1 construct: gene EIF2AK4

[9] = system: GRK1; settings: concentration: 1 μM, replicates: in singlicate; n = 1
[10] = system: T2, GRK2; settings: concentration: 1 μM, replicates: in singlicate; n = 1
T2 construct: gene ADRBK1

[11] = system: T3, GRK3; settings: concentration: 1 μM, replicates: in singlicate; n = 1
T3 construct: gene ADRBK2

[12] = system: GRK4; settings: concentration: 1 μM, replicates: in singlicate; n = 1
[13] = system: GRK7; settings: concentration: 1 μM, replicates: in singlicate; n = 1
[14] = system: GSK3A; settings: concentration: 1 μM, replicates: in singlicate; n = 1
[15] = system: GSK3B; settings: n = 1
[16] = system: T4, HASPIN; settings: concentration: 1 μM, replicates: in singlicate; n = 1
T4 construct: gene GSG2

[17] = system: HCK; settings: concentration: 1 μM, replicates: in singlicate; n = 1
[18] = system: HIPK1; settings: concentration: 1 μM, replicates: in singlicate; n = 1
[19] = system: HIPK2; settings: concentration: 1 μM, replicates: in singlicate; n = 1
[20] = system: HIPK3; settings: concentration: 1 μM, replicates: in singlicate; n = 1
[21] = concentration: 1 μM, replicates: in singlicate
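Note: KINOMEscan kinase panel screen.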

O=C(Nc1n[nH]c2nc(-c3cccs3)c(Br)cc12)C1CCCC1 [SB-743341]
%Inh [1]: 10% | %Inh [2]: 34% | %Inh [3]: 39% | %Inh [4]: 0% | %Inh [5]: 5% | %Inh [6]: 6% | %Inh [7]: 0% | %Inh [8]: 0% | %Inh [9]: 26% | %Inh [10]: 0% | %Inh [11]: 24% | %Inh [12]: 33% | %Inh [13]: 11% | %Inh [14]: 96.6% | %Inh ([15]; 1 µM): 81% | %Inh [16]: 0% | %Inh [17]: 8% | %Inh [18]: 20% | %Inh [19]: 25% | %Inh [20]: 52%

CNc1cc(-c2ccc3c(N)n[nH]c3c2)nc(N)n1 [GSK2224810]
%Inh [1]: 15% | %Inh [2]: 16% | %Inh [3]: 0% | %Inh [4]: 2% | %Inh [5]: 7% | %Inh [6]: 20% | %Inh [7]: 9% | %Inh [8]: 0% | %Inh [9]: 6% | %Inh [10]: 0% | %Inh [11]: 10% | %Inh [12]: 0% | %Inh [13]: 0% | %Inh [14]: 6% | %Inh [15, 21]: 0% | %Inh [16]: 61% | %Inh [17]: 0% | %Inh [18]: 14% | %Inh [19]: 0% | %Inh [20]: 18%

O=C(Nc1n[nH]c2nc(-c3cccs3)c(Br)cc12)C1CC1 [SB-735297]
%Inh [1]: 8% | %Inh [2]: 19% | %Inh [3]: 81% | %Inh [4]: 0% | %Inh [5]: 0% | %Inh [6]: 0% | %Inh [7]: 0% | %Inh [8]: 0% | %Inh [9]: 10% | %Inh [10]: 0% | %Inh [11]: 0% | %Inh [12]: 0% | %Inh [13]: 17% | %Inh [14]: 93.8% | %Inh ([15]; 1 µM): 52% | %Inh [16]: 0% | %Inh [17]: 0% | %Inh [18]: 27% | %Inh [19]: 58% | %Inh [20]: 11%

CS(=O)(=O)Cc1ccc(Nc2nccc(-c3c(-c4cccc(NC(=O)C5CCCCC5)c4)nn4ncccc34)n2)cc1 [GSK350559]
%Inh [1]: 63% | %Inh [2]: 25% | %Inh [3]: 88% | %Inh [4]: 52% | %Inh [5]: 4% | %Inh [6]: 1% | %Inh [7]: 14% | %Inh [8]: 0% | %Inh [9]: 0% | %Inh [10]: 44% | %Inh [11]: 0% | %Inh [12]: 0% | %Inh [13]: 5% | %Inh [14]: 0% | %Inh [15, 21]: 20% | %Inh [16]: 17% | %Inh [17]: 1% | %Inh [18]: 5% | %Inh [19]: 14% | %Inh [20]: 23%

Cc1ccc(NC(=O)Nc2ccccc2F)cc1-c1ccc(C(=O)Nc2ccncc2)cc1 [GSK1398477]
%Inh [1]: 45% | %Inh [2]: 0% | %Inh [3]: 13% | %Inh [4]: 34% | %Inh [5]: 72% | %Inh [6]: 40% | %Inh [7]: 24% | %Inh [8]: 28% | %Inh [9]: 0% | %Inh [10]: 0% | %Inh [11]: 0% | %Inh [12]: 30% | %Inh [13]: 0% | %Inh [14]: 25% | %Inh [15, 21]: 3% | %Inh [16]: 0% | %Inh [17]: 0% | %Inh [18]: 0% | %Inh [19]: 0% | %Inh [20]: 10%

CSc1ccc(-c2nc3n(c2-c2ccncc2)CCC3)cc1 [SKF-105561]
%Inh [1]: 7% | %Inh [2]: 7% | %Inh [3]: 8% | %Inh [4]: 0% | %Inh [5]: 0% | %Inh [6]: 0% | %Inh [7]: 10% | %Inh [8]: 2% | %Inh [9]: 8% | %Inh [10]: 0% | %Inh [11]: 28% | %Inh [12]: 5% | %Inh [13]: 0% | %Inh [14]: 0% | %Inh [15, 21]: 20% | %Inh [16]: 35% | %Inh [17]: 7% | %Inh [18]: 0% | %Inh [19]: 0% | %Inh [20]: 6%

CC(=O)c1cccc(NC(=O)NC2CCN(c3ccnc(Nc4ccc(F)cc4)n3)C2)c1 (stereo not shown) [GSK1379710]
%Inh [1]: 27% | %Inh [2]: 11% | %Inh [3]: 0% | %Inh [4]: 12% | %Inh [5]: 0% | %Inh [6]: 27% | %Inh [7]: 5% | %Inh [8]: 0% | %Inh [9]: 0% | %Inh [10]: 10% | %Inh [11]: 49% | %Inh [12]: 0% | %Inh [13]: 0% | %Inh [14]: 32% | %Inh [15, 21]: 4% | %Inh [16]: 26% | %Inh [17]: 2% | %Inh [18]: 0% | %Inh [19]: 0% | %Inh [20]: 7%

COc1ccc(CSc2nnc(-c3ccc4nccn4c3)o2)cc1C(F)(F)F
%Inh [1]: 35% | %Inh [2]: 25% | %Inh [3]: 15% | %Inh [4]: 9% | %Inh [5]: 0% | %Inh [6]: 0% | %Inh [7]: 6% | %Inh [8]: 0% | %Inh [9]: 5% | %Inh [10]: 0% | %Inh [11]: 37% | %Inh [12]: 0% | %Inh [13]: 15% | %Inh [14]: 93.8% | %Inh [15, 21]: 93.8% | %Inh [16]: 32% | %Inh [17]: 0% | %Inh [18]: 31% | %Inh [19]: 20% | %Inh [20]: 5%

COc1cc2ncnc(Nc3cccc(Br)c3)c2cc1OC.Cl [GI230329]
%Inh [1]: 21% | %Inh [2]: 0% | %Inh [3]: 0% | %Inh [4]: 0% | %Inh [5]: 15% | %Inh [6]: 16% | %Inh [7]: 87% | %Inh [8]: 0% | %Inh [9]: 0% | %Inh [10]: 36% | %Inh [11]: 26% | %Inh [12]: 0% | %Inh [13]: 0% | %Inh [14]: 0% | %Inh [15, 21]: 0% | %Inh [16]: 20% | %Inh [17]: 24% | %Inh [18]: 0% | %Inh [19]: 0% | %Inh [20]: 0%

Cc1cnc(N)c(/C=C/c2cncc(C(=O)NCCc3ccc(Cl)cc3Cl)c2)c1.Cl [GSK190937]
%Inh [1]: 0% | %Inh [2]: 0% | %Inh [3]: 2% | %Inh [4]: 7% | %Inh [5]: 6% | %Inh [6]: 20% | %Inh [7]: 29% | %Inh [8]: 3% | %Inh [9]: 0% | %Inh [10]: 0% | %Inh [11]: 6% | %Inh [12]: 0% | %Inh [13]: 0% | %Inh [14]: 5% | %Inh [15, 21]: 0% | %Inh [16]: 29% | %Inh [17]: 0% | %Inh [18]: 0% | %Inh [19]: 0% | %Inh [20]: 26%

Cn1cncc1-c1cc2c(Nc3ccc(OCc4ccccc4)cc3)ncnc2cn1 [GW281179]
%Inh [1]: 19% | %Inh [2]: 0% | %Inh [3]: 0% | %Inh [4]: 0% | %Inh [5]: 6% | %Inh [6]: 28% | %Inh [7]: 0% | %Inh [8]: 1% | %Inh [9]: 0% | %Inh [10]: 9% | %Inh [11]: 33% | %Inh [12]: 0% | %Inh [13]: 0% | %Inh [14]: 8% | %Inh [15, 21]: 11% | %Inh [16]: 0% | %Inh [17]: 0% | %Inh [18]: 0% | %Inh [19]: 0% | %Inh [20]: 0%
